DRD3 agonist: qHTS of D3 Dopamine Receptor Agonist: qHTS; hit rate 0.58% among 410,000; AID 652048, 2013; D3R DiscoveRx beta-arrestin cells, luminescence, 90 min; max activation, %; in the data active means max activation above about 30%; further: 0% is about no effect
Target sequence (P35462 whole entry, looked up): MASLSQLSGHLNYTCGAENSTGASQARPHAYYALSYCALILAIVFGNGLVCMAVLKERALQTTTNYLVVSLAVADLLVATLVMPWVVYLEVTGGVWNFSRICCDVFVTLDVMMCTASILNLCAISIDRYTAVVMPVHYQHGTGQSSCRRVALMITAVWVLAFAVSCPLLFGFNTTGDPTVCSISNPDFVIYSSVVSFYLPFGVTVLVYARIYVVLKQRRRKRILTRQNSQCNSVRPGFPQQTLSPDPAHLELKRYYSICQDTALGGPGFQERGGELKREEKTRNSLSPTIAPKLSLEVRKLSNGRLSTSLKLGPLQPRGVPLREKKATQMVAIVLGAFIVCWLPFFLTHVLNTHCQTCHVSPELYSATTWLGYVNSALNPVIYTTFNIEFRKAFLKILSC
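Agonist mode: compounds and dopamine controls were applied to plated cells for 90 min at 37 degrees C after an overnight attachment at 1500 cells/well. Luminescent read-out followed 30 - 60 minutes at room temperature with DiscoveRx detection reagent.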
RGS4 inh: Inhibitors of Regulator of G Protein Signaling (RGS) 4: qHTS. Regulator of G-protein signaling 4 (Homo sapiens), P49798. Transcreener GDP fluorescence polarization, RGS4-accelerated GTP hydrolysis. Potency, µM (highest dose often 114 µM), for the others: top-dose activity change, negative = inhibition, most hits filed as inhibitors. hit rate 0.039% among 390,000. AID 504845, 2011; active means well fitted inhibition curve with a large enough effect; inconclusive means small, poorly fitted or top-dose-only effect; inactive means no such curve, though single readings can be large or run the other way; further: potency means the concentration at half of the fitted maximal effect; on the % scale 0 is the no-effect control and ±100 the full control effect; nearly all actives have a fitted effect of over 75% in size
Target sequence (P49798 whole entry, looked up): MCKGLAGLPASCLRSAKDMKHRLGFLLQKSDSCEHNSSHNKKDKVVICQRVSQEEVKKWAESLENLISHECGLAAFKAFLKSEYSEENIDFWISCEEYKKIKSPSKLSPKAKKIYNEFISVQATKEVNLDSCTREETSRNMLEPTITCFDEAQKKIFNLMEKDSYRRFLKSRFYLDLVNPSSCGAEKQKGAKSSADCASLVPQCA
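MLSMR compounds (23 nl, pin-transferred) preincubated 10 min at room temperature with a 500nM (2x) first reagent, then RGS4 at 900nM (2x) plus Transcreener GDP mix added; fluorescence polarization (620/688 nm) read before and after 90 min at 30 °C.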
Akt phos inh: HTS Assay for Inhibitors of Akt Phophorylation: Primary Screen. Neuro2A IGF-stimulated pAkt S473 HTRF, 20 min; hits give low values. activity change, % for hits at 50 µM. hit rate 0.32% among 360,000. AID 651550, 2012; in the data active means activity change below about -80%; inconclusive means mostly about -51% to -80%; further: on the % scale 0 is the no-effect control and ±100 the full control effect
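Single-point screen (50 µM final compound) in Neuro2A cells stimulated 20 min with 6 nM IGF at 37 deg C. After lysis, Ser473-phosphorylated Akt read by HTRF (ex 330 nm, em 615/665 nm) as the 665/615 ratio.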
PI4K2A inh: qHTS for small molecular inhibitors of PI4K2A; purified PI4K2A, ADP-Glo luminescence, 1 h; hits give low values; activity change, negative = inhibition, % at 76.9 µM; hit rate 0.13% among 420,000; in the data active means activity change below about -50%; inconclusive means mostly about -30% to -49%;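 further: -100% = wells without enzyme as full effect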
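PI4K2A activity was measured by ADP-Glo luminescence: enzyme (4 ug/mL stock) and phosphatidylinositol (1.2 mM stock) in Tris pH 7.5/MgCl2/EGTA/Triton X-100 buffer were reacted with ATP (300 microM stock) for one hour at ambient temperature.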
D3 antag: qHTS of D3 Dopamine Receptor Antagonist: qHTS; D(3) dopamine receptor (Homo sapiens), P35462; D3R cells, DiscoveRx beta-arrestin luminescence, antagonist mode; hits give low values; max response, negative = inhibition, %; hit rate 2.5% among 360,000; AID 652054, 2013; in the data active means max response below about -50%; inconclusive means no clear call, values can overlap the other calls; further: on the % scale 0 is the no-effect control and ±100 the full control effect
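Cells plated overnight at 1500 cells/well, then exposed to library compounds with dopamine controls for 90 minutes at 37 degrees C. DiscoveRx reagent added for 30–60 minutes at room temperature; luminescence read, quantitative HTS format.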
LDHA block: qHTS assay for inhibitors of human lactate dehydrogenase; purified LDHA, NADH/diaphorase-resazurin fluorescence; hits give low values; L-lactate dehydrogenase A chain (Homo sapiens), P00338; activity change, % (values are at about 110 or 230 µM); AID 1347041, 2019; hit rate 0.15% among 480,000; in the data active means activity change below about -30%; inconclusive means mostly about -25% to -30%;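 further: plate controls were DMSO wells for no effect and wells without enzyme for full effect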
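Remaining NADH was detected by diaphorase (0.133 mg/mL) converting 37 µM resazurin to fluorescent resorufin, read at 0 and 20 minutes. The preceding 5-minute room-temperature reaction used 2 nM LDHA, 0.2 mM sodium pyruvate and 0.06 mM NADH at pH 7.4.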
The depositor's hits bear a star; i = inactive; ? = inconclusive; nt = not tested or not shown; ! = repeats disagree; [ ] = remark or other dose. Most compounds without a hit are left out; they make up all but 2.8% or so of the library.

SMILES	DRD3 agonist	RGS4 inh	Akt phos inh	PI4K2A inh	D3 antag	LDHA block
CCn1cc(CN(C)C(=O)c2cc3cc(Br)ccc3oc2=O)c(C)n1	nt	nt	nt	nt	nt	1
c1cc2c(cc1CN1CCOCC1)OCO2	-28	15%	i	-3	0	-11
COc1cc(/C=N/NC(=O)Cc2ccccc2)cc([N+](=O)[O-])c1O	-7	-9%	i	-3	-56*	7
Cc1ccc(N=Cc2nc(-c3ccc(C)cc3)oc2O)cc1	2	21%[56.9 µM]	i	-3	9	-6
Nn1c(SCC(=O)Nc2ccc(S(=O)(=O)N3CCCC3)cc2)nnc1C(F)(F)F	-1	35%	-107%*	-8	-15	-7
O=C(NCCc1ccccc1)c1nc2ncccn2n1	-2	19%	i	3	15	-11
CCC(=O)Nc1cc(NC(=O)CSc2ncc(-c3ccc(F)cc3)n2Cc2ccco2)ccc1C	1	-33%	i	5	-60*	-5
CCC1CCc2sc(C(=O)N3CCN(c4ncccn4)CC3)cc2C1 (stereo not drawn)	nt	nt	nt	nt	nt	1
CCC(c1nnnn1Cc1ccccc1)N1CCN(C/C=C/c2ccccc2)CC1 (stereo not drawn)	-8	nt	i	-1	-99*	1
COC(=O)c1cc(Cl)c(NC(=O)C(C)C)cc1OC	-1	2%	i	0	5	-5
O=C1Nc2ccc(I)cc2/C1=C/c1cc(Br)c(O)c(Br)c1	nt	9.5µM*	nt	-5	nt	nt
Cc1[nH]nc2c1C(c1ccc(F)cc1)C1=C(COC1=O)N2 (stereo not drawn)	nt	nt	nt	nt	nt	3
CCOc1ccc(OCC)c(NC(=O)c2nc3ccccc3nc2N2CCCCC2)c1	nt	nt	nt	nt	nt	8
O=[N+]([O-])c1cnc(Sc2ccncn2)c([N+](=O)[O-])c1	-10	nt	i	-8	0	3
Cc1csc(NC(=O)c2sccc2-c2ccccc2)n1	nt	nt	nt	nt	nt	8
O=S(=O)(Nc1ccc2oc3ccccc3c2c1)c1cccs1	nt	nt	nt	nt	nt	0
COc1cccc(OCCN2CCN(c3ncnc4c3cnn4-c3ccccc3)CC2)c1	48*	36%	i	1	10	-2
CCC(CO)Oc1cc(NCc2ccc(Cl)cc2Cl)c2ncn(C(C)C)c2c1 (stereo not drawn)	-1	35%	i	0	3	8
CC(=O)COC(=O)c1cc2ccccc2[nH]1	nt	nt	nt	nt	nt	7
Cc1ccc(Cl)cc1-c1cc(C(=O)NCc2ccccc2)[nH]n1	-14	nt	i	-1	-51*	-4
COc1ccc(-c2cc(=O)[nH]c(=S)[nH]2)cc1	6	-27%	i	2	-50*	0
O=C(Cn1nc(Cc2cccnc2)c2ccccc2c1=O)Nc1ccc(F)c(Cl)c1	39*	-8%	nt	9	nt	-8
COc1ccccc1CCc1nnc(CCC(=O)NCCC2CCCCO2)o1 (stereo not drawn)	-5	nt	i	6	-6	-6
COc1ccc(CCn2c(C)cc(C(=O)CSc3nc(N)cc(=O)[nH]3)c2C)cc1	35*	-8%	i	-2	58	-2
CN(Cc1c(O)ccc2c1oc(=O)c1ccccc12)C1CCCCC1	-58	-5%	i	-29	-57*	22
SMILES	DRD3 agonist	RGS4 inh	Akt phos inh	PI4K2A inh	D3 antag	LDHA block
Cc1cc(C(=O)CSc2nc(N)cc(=O)[nH]2)c(C)n1CCc1ccc(F)cc1	4	14%	i	3	9	-2
C=CCn1nc(-c2ccccc2)cc1C(=O)OCC	40*	14%	i	-5	112	-12
Cc1c(C(=O)NC2CCN(Cc3ccccc3)C2)oc2c(Cl)cccc12 (stereo not drawn)	-20	-18%	i	6	-100*	3
COc1ccc(N(C)S(=O)(=O)c2cccc(C(=O)NCC(c3cccs3)N(C)C)c2)cc1 (stereo not drawn)	-28	-26%	i	1	-67*	-1
COc1ccccc1N1CCN(CCN2C(=O)C3CCCCN3C2=O)CC1 (stereo not drawn)	-21	-40%	i	-17	-79*	-3
COc1ccc(CNC(=O)c2ccc(CNS(=O)(=O)c3ccc(OC)cc3)cc2)cc1	-3	11%	nt	0	nt	-4
O=C(CCN(CCO)Cc1ccccc1)Nc1ccc(Br)cc1	-45	-7%	i	-2	?	-10
CCN(CC)CCCn1c(=S)[nH]c2ncccc2c1=O	-11	-22%	i	-12	-53*	2
CC1=C/C(=C(/c2ccc(O)c(C)c2)c2ccccc2S(=O)(=O)O)C=CC1=O	-19	0%	i	-2	-56*	-3
COc1c(Cl)cnn(-c2ccc(C)cc2)c1=O	-3	-19%	i	5	3	-4
CN(C)c1cc(Cl)c2nonc2c1N	11	?	i	-57*	8	5
CC(O)(c1ccccc1)c1nc(/C=C/c2ccccc2)cs1 (stereo not drawn)	-16	nt	i	1	-62*	-3
Cc1ccc(NC(=O)CCSc2nc(-c3ccc4c(c3)OCO4)cc(C(F)(F)F)n2)cc1	-11	-2%	nt	1	nt	2
O=C(O)c1cccc(N2C(=O)c3ccc(Oc4ccc(Cl)cc4)cc3C2=O)c1	2	8%	i	1	-3	-8
CC(=O)N1N=C(c2ccccc2)CC1c1cccc([N+](=O)[O-])c1 (stereo not drawn)	-9	-14%	i	-13	?	0
O=C(NCc1ncc(-c2ccccc2)o1)C1CCCCC1	nt	nt	nt	nt	nt	5
O=S(=O)(Nc1cccc2cccnc12)c1ccccc1	-23	-3%	i	-2	-71*	8
CCN(CC)CCn1c(NCc2cccc(OC)c2)nc2ccccc21	-7	-13%	i	2	-86*	-4
CCOC(=O)C(=CNc1ccc(C)cc1C)C(=O)OCC	15	22%	i	0	89	2
COc1cc(/C=C2/SC(=S)N(Cc3ccccc3)C2=O)ccc1O	-19	-16%	i	-4	-61*	0
Cc1sc2ncnc(N(C)Cc3cccs3)c2c1C	4	22%	i	-4	55	-3
CC(C)/C=N/Nc1ccc(S(N)(=O)=O)cc1[N+](=O)[O-]	nt	nt	nt	nt	nt	1
COc1ccc(Br)cc1CN1CCCC(C(=O)N2CCCCC2)C1 (stereo not drawn)	-9	44%	i	7	-89*	?
O=C(C1CCN(CC2CC=CCC2)CC1)N(CCc1ccccc1)Cc1ccccc1 (stereo not drawn)	-25	3%	i	-1	-61*	-14
COc1ccnc(Oc2ccccc2)c1C(=O)N/C=N/OCc1ccc(F)cc1Cl	46*	4%	i	-3	5	0
CNc1cc([N+](=O)[O-])ccc1N/C=C/C(=O)c1cccs1	-22	-41%	i	-10	-7	-1

High-throughput results deposited in PubChem BioAssay by National Center for Advancing Translational Sciences (NCATS).
